Source: PubChem BioAssay (Johns Hopkins Ion Channel Center)
KCNQ2 pot – potentiators of rat KCNQ2 potassium channel. O88943. B-score at 10 µM. CHO-K1 KCNQ2, FluxOR thallium flux fluorescence; hits give high values. actives 0.54% (n = 310,000);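 active = fluorescence ratio B-score at least 3 SD of library B-scores, with initial fluorescence B-score within 3 of them, cut at about 5.3 in these data; same plate scores as AID 2156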;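 note: B-score of peak minus minimum over baseline fluorescence ratio after K+ and Tl+ stimulus; positive B-score means potentiation of KCNQ2 with more thallium influx and brighter signal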
Target sequence (O88943 whole entry, looked up): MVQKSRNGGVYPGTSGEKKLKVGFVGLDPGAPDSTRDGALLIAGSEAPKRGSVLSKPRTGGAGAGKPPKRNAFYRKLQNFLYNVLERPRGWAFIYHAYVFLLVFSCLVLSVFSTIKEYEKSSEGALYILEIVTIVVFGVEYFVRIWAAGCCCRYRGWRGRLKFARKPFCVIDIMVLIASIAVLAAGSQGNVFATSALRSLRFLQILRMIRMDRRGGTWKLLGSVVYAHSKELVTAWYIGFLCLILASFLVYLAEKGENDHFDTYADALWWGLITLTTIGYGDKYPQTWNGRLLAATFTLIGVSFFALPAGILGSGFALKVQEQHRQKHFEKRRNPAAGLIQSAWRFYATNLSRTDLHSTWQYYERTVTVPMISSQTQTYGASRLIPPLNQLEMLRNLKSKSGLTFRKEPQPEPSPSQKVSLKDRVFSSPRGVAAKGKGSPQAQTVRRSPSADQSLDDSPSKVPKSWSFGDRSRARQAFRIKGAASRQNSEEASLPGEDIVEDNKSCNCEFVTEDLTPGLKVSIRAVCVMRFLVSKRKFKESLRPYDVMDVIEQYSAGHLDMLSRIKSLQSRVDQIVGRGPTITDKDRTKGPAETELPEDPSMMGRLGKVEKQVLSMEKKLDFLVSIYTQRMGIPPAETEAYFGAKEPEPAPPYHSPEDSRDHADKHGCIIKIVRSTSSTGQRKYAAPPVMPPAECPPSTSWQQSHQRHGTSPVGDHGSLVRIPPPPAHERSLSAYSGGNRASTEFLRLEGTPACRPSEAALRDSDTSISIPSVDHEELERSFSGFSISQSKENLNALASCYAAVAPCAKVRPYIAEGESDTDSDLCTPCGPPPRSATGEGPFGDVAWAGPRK
KCNQ2 inh – blocks the rat KCNQ2 potassium channel; AID 2156; CHO-K1 KCNQ2, FluxOR thallium flux, 20 min; hits give low values; O88943; actives 1.1% (n = 310,000); B-score at 10 µM;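 active = fluorescence ratio B-score at most minus 3 library SDs, with starting brightness B-score within 2 library SDs, cut at about -5.5 in these data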
Kir21 conf inh – confirmation of mouse Kir2.1 potassium channel inhibitors; Kir2.1-expressing cells, FluxOR thallium flux fluorescence; hits give low values; shares compounds with KCNQ2 pot; AID 2032; actives 41% (n = 2,300); Tl flux remaining, % of negative control (hits give low values), % at 10 µM;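 active = Primary-screen hit whose thallium flux fell at least 3 control SD below untreated wells in both duplicates, with normal baseline fluorescence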;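 note: 0% = blank wells without stimulus and 100% = stimulated no-compound controls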
HEK293 Tl flux – alters thallium flux in parental HEK293 cells, Kir2.1 counter-screen | shares compounds with KCNQ2 pot | FluxOR thallium flux fluorescence; 0% = unstimulated blank wells | FluxOR signal as % of negative control (100 = no effect), % at 10 µM | actives 19% (n = 2,300) | AID 2105;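 active = dye signal at least 3 control SD above or below untreated wells in both duplicates, raw fluorescence within 3, either direction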;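 note: percent is based on the flux ratio of peak minus minimum fluorescence over baseline F0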
CHO-K1 ctr – alters thallium flux in parental CHO-K1 cells, KCNQ2 counter-screen; shares compounds with KCNQ2 pot; FluxOR thallium flux fluorescence; zero = vehicle mean+3SD, 100% = vehicle-minus-blank window; activity increase over 3SD of controls, % at 10 µM; actives 43% (n = 1,200);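 active = signal rise of at least 3 SD above the untreated control mean, in both duplicate wells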;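 note: counter screen of KCNQ2 potentiator hits so any rise reflects channel-independent effects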
KCNQ1 pot spec – selectivity of KCNQ2 potentiators: effect on human KCNQ1; shares compounds with KCNQ2 pot; AID 2283; activation over 3SD threshold, % at 10 µM; actives 28% (n = 1,200); CHO KCNQ1 stable, FluxOR thallium flux fluorescence; beyond 3SD, as % of vehicle-control signal;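 active = fluorescence ratio rise of at least 3 SD of vehicle wells above their mean, in both replicate wells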;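 note: 0% = vehicle mean plus 3 SD and 100% = vehicle minus unstimulated blank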
KCNQ2 pot conf – rat KCNQ2 channel potentiator confirmation; actives 68% (n = 1,200); shares compounds with KCNQ2 pot; CHO-KCNQ2 cells, FluxOR thallium flux fluorescence; potentiation, less the hit threshold, % at 10 µM; AID 2287;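 active = fluorescence ratio rising 3 SD or more over the vehicle control mean in both replicates, plus primary screen hit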;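 note: peak minus minimum thallium fluorescence divided by baseline after K/Tl stimulus; 0% = vehicle mean plus 3 SD and 100% = vehicle minus unstimulated blank difference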
Kir2-1 sel – tests whether KCNQ2 potentiators also affect mouse Kir2.1. shares compounds with KCNQ2 pot. HEK293 Kir2.1, FluxOR thallium flux fluorescence. activity over 3SD threshold, % at 10 µM. actives 2% (n = 1,200). AID 2345;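 active = fluorescence ratio rise of at least 3 SD above the vehicle-control mean, seen in both replicates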;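 note: 0% = vehicle mean plus 3 SD and 100% = vehicle minus no-stimulus blank window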
KCNQ2 W236L pot – rat KCNQ2 W236L mutant potentiation by KCNQ2 potentiators; current increase over 3SD of negative controls (%), hits give high values, % at 25 µM; AID 2558; actives 10% (n = 940); CHO KCNQ2-W236L, automated patch clamp current; shares compounds with KCNQ2 pot;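 active = current increase at least 3 SD of the untreated controls above them in both duplicate recordings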
* marks the source's active call; other numbers are inactive results. This is a sample that favours compounds with a hit; in the whole collection about 1.6% have one here.

What do the screens show for `COC(=O)C1=C(C)N(Cc2ccccc2)C(=NCC(C)C)N[C@H]1c1ccccc1`?
KCNQ2 inh: inactive; Kir21 conf inh: inactive; HEK293 Tl flux: inactive

Results for CC(C)CCC(CCNCc1ccccn1)c1ccc2c(c1)OCO2 (stereo unspecified) ?
KCNQ2 inh: inactive; Kir21 conf inh: 57.0%*; HEK293 Tl flux: inactive

What do the screens show for `S=C(Nc1ccccc1)N1CCCCC1`?
KCNQ2 pot: 6.94*; KCNQ2 inh: inactive; Kir21 conf inh: inactive; HEK293 Tl flux: inactive; CHO-K1 ctr: -13.7; KCNQ1 pot spec: 6.3*; KCNQ2 pot conf: -14.0; Kir2-1 sel: -28.9

How did Cc1cc(Cl)ccc1OC(C)C(=O)NCCc1ccc2c(c1)OCCO2 (stereo unspecified) do in these assays?
KCNQ2 inh: inactive

How did Cc1ccc(SCC(=O)OCC(=O)NC2(C#N)CCCCC2)cc1 do in these assays?
KCNQ2 pot: 0.03; KCNQ2 inh: inactive

Results for CCN(Cc1ccncc1)Cc1nc(CC2CC2)no1 ?
KCNQ2 inh: inactive

How did CC1=NN(C(=O)c2csc(C)c2C)C(O)(C(F)(F)F)C1 (stereo unspecified) do in these assays?
KCNQ2 pot: 1.92; KCNQ2 inh: inactive

What do the screens show for `COc1ccc(CCNC(=O)C2CCC(C(C)(C)C)CC2)cc1OC` (stereo unspecified)?
KCNQ2 inh: inactive; Kir21 conf inh: 48.0%*; HEK293 Tl flux: inactive

How did Cc1cc(OCCOCCNCc2ccccc2)ccc1C(C)C do in these assays?
KCNQ2 pot: 2.23; KCNQ2 inh: inactive; Kir21 conf inh: 21.5%*; HEK293 Tl flux: inactive

Results for CCOc1cccc(N(C(=O)CCC(=O)Nc2cc(C)on2)C(C(=O)NC(C)(C)C)c2ccc(OC)cc2)c1 (stereo unspecified) ?
KCNQ2 inh: inactive

What do the screens show for `CCc1cc(Br)ccc1NC(=S)NCCc1ccccc1`?
KCNQ2 inh: inactive; Kir21 conf inh: 62.0%*; HEK293 Tl flux: inactive

What do the screens show for `CCC(=O)Nc1cc(-c2nn(C)c(=O)c3ccccc23)ccc1N1CCOCC1`?
KCNQ2 inh: inactive

What do the screens show for `Cc1ccc2nsnc2c1S(=O)(=O)N1CCN(Cc2ccc3c(c2)OCO3)CC1`?
KCNQ2 pot: 0.82; KCNQ2 inh: inactive

How did Cc1ccc2cc(C(c3nnnn3C3CCCC3)N(Cc3ccccc3)Cc3ccco3)c(=O)[nH]c2c1 (stereo unspecified) do in these assays?
KCNQ2 inh: inactive

How did CC1CC(C)CN(C(=O)c2cc(-c3ccncc3)nc3ccccc23)C1 (stereo unspecified) do in these assays?
KCNQ2 inh: inactive

Results for COc1ccccc1NS(=O)(=O)c1cc2c3c(c1)CCN3C(=O)CC2 ?
KCNQ2 inh: inactive
